The results in this text go back to PubChem BioAssay (Tox21).

Test [1] can be described thus: qHTS assay to identify small molecule antagonists of the thyroid receptor (TR) signaling pathway - cell viability counter screen (AID 743064). Also: nearly all actives have a fitted effect of over 50% in size. In a few lines:
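In rat pituitary GH3.TRE-Luc reporter cells co-exposed to compound and 1 nM T3 for 23.5 h, cytotoxicity was assessed with CellTiter-Fluor in the same wells, read by fluorescence.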
A general note: In qHTS, concentration-response curves come from the screen itself.

The nature of test [2]: qHTS assay to identify small molecule antagonists of the thyroid receptor (TR) signaling pathway (AID 743065). Also: series mostly up to about 70 µM; nearly all actives have a fitted effect of over 55% in size. In a few lines: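 GH3.TRE-Luc rat pituitary cells (two TREs driving luciferase) were dosed with compound, then stimulated with 1 nM T3 (final) for 23.5 h at 37 C. ONE-Glo luminescence was the read-out, with CellTiter-Fluor fluorescence as the cytotoxicity counter-screen.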

For test [3], the system named is thyroid hormone receptor (rat, GH3 cells). Description: qHTS assay to identify small molecule agonists of the thyroid receptor (TR) signaling pathway (AID 743066; calls by dose curve).
The target in test [4] is Estrogen receptor (Homo sapiens) (UniProt P03372). Description: qHTS assay to identify small molecule antagonists of the estrogen receptor alpha (ER-alpha) signaling pathway (AID 743069; active = well fitted curve in the direction sought with a large enough effect in the signal ratio in the repeat runs, not every such curve was filed as active; the % refers to the signal ratio). In a few lines:
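In this cell-based reporter format, GripTite HEK293 cells harbouring ER-alpha-UAS-bla were grown overnight with 2% charcoal-stripped FBS, dosed with DMSO-dissolved compounds, then challenged with 17beta-estradiol. After 18 hr at 37C, beta-lactamase activity was detected by FRET fluorescence.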

Test [5] can be described thus: qHTS assay to identify small molecule antagonists of the estrogen receptor alpha (ER-alpha) signaling pathway - cell viability counter screen (AID 743074; calls by dose curve; also: nearly all actives have a fitted effect of over 45% in size).
The target in test [6] is Estrogen receptor (Homo sapiens) (UniProt P03372). Description: qHTS assay to identify small molecule agonists of the estrogen receptor alpha (ER-alpha) signaling pathway (AID 743075; calls by dose curve).
Test [7] shares this target. The experiment in a line: qHTS assay to identify small molecule agonists of the estrogen receptor alpha (ER-alpha) signaling pathway using the BG1 cell line (AID 743079). Also: nearly all actives have a fitted effect of over 20% in size. Also: potency is read from the fitted curve at half-maximal effect.
Test [8] can be described thus: qHTS assay to identify small molecule antagonists of the estrogen receptor alpha (ER-alpha) signaling pathway using the BG1 cell line (AID 743080; calls by dose curve;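 also: BG1 cells stimulated with 17beta-estradiol alongside compound; nearly all actives have a fitted effect of over 25% in size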; also: potency is read from the fitted curve at half-maximal effect). A digest of the protocol: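 BG1-Luc-4E2 cells (endogenous full-length ER-alpha, 4xERE luciferase) hormone-starved 5 days in charcoal-stripped FBS, plated 4,000/well for 24 h, then compound plus 17beta-estradiol for 21.5 h at 37 C; ONE-Glo luminescence read.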

Test [9] is described as follows: qHTS assay to identify small molecule antagonists of the estrogen receptor alpha (ER-alpha) signaling pathway using the BG1 cell line - cell viability counter screen (AID 743081).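 Also: compound given together with 17beta-estradiol as the ER stimulus; series mostly up to about 70 µM; nearly all actives have a fitted effect of over 45% in size.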
Another test concerns the target Aromatase (Homo sapiens) (UniProt P11511). The experiment in a line: qHTS assay to identify aromatase inhibitors (AID 743083). Also: series mostly up to about 70 µM; nearly all actives have a fitted effect of over 55% in size.
Test [10] is described as follows: qHTS assay to identify aromatase inhibitors - cell viability counter screen (AID 743084).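 Also: cells stimulated with testosterone during compound exposure; nearly all actives have a fitted effect of over 55% in size.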
The target in test [11] is Aryl hydrocarbon receptor (Homo sapiens) (UniProt P35869). Description: qHTS assay to identify small molecule that activate the aryl hydrocarbon receptor (AhR) signaling pathway (AID 743085).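 Also: HG2L7.5c1 human HepG2 liver cells with stably integrated DRE-driven firefly reporter; series mostly up to about 70 µM; nearly all actives have a fitted effect of over 15% in size.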 A digest of the protocol:
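AhR agonist activity is inferred from enhanced light output of a DRE-controlled firefly luciferase reporter in HepG2 cells, measured with ONE-Glo following 24 h treatment at 37C.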

Test [12] can be described thus: qHTS assay to identify small molecule that activate the aryl hydrocarbon receptor (AhR) signaling pathway - cell viability counter screen (AID 743086).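 Also: HepG2 liver cells carrying the AhR DRE luciferase reporter; series mostly up to about 70 µM; nearly all actives have a fitted effect of over 45% in size.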 A digest of the protocol: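 HepG2-AhR-luc (HG2L7.5c1) cells, 4000/well, treated 24 h at 37 C with compound; viability measured as CellTiter-Fluor fluorescence after 30 min in the same wells as the luciferase read.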

The target of test [13] is Peroxisome proliferator-activated receptor gamma (Homo sapiens) (UniProt P37231). The experiment in a line: qHTS assay to identify small molecule agonists of the peroxisome proliferator-activated receptor gamma (PPARg) signaling pathway (AID 743094; active = well fitted activation curve with a large enough effect in the signal ratio in the repeat runs, not every such curve was filed as active; the % refers to the signal ratio). In a few lines:
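Cell-based bla reporter, HEK293H background, PPARg-driven UAS. Pre-incubation 5 h, 37C, 5% CO2. Compound 17 h, 37C. Substrate 1 h RT; fluorescence.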

Test [14] shares this target. The experiment in a line: qHTS assay to identify small molecule antagonists of the peroxisome proliferator-activated receptor gamma (PPARg) signaling pathway (AID 743191; calls by dose curve; also: series mostly up to about 63 µM; nearly all actives have a fitted effect of over 30% in size). A digest of the protocol: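 GeneBLAzer PPARg UAS-bla HEK293H cells, 5 h post-plating, exposed to compounds 17 h at 37C. LiveBLAzer B/G FRET substrate added for 1 h at room temperature; beta-lactamase reporter read by fluorescence intensity.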

Test [15] can be described thus: qHTS assay to identify small molecule antagonists of the peroxisome proliferator-activated receptor gamma (PPARg) signaling pathway - cell viability counter screen (AID 743194). Also: nearly all actives have a fitted effect of over 55% in size. A digest of the protocol: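 Cytotoxicity counter screen in PPARg-bla HEK293H cells, same wells as reporter assay. Compounds plus 50 nM rosiglitazone (final) for 17 h at 37 C, then viability read by CellTiter-Glo luminescence.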

A short description of test [16]: qHTS assay for small molecule agonists of the antioxidant response element (ARE) signaling pathway (AID 743202; active = well fitted activation curve with a large enough effect in the signal ratio in the repeat runs, not every such curve was filed as active; the % refers to the signal ratio; also: potency is read from the fitted curve at half-maximal effect). In a few lines: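 HepG2 ARE-bla cells; 16 h treatment at 37 C; FRET-based beta-lactamase fluorescence read after 2 h substrate incubation at room temperature.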
The nature of test [17]: qHTS assay for small molecule agonists of the antioxidant response element (ARE) signaling pathway - cell viability counter screen (AID 743203; calls by dose curve; also: nearly all actives have a fitted effect of over 55% in size). A digest of the protocol:
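Measured in the same wells as the beta-lactamase ARE reporter, this read-out is CellTiter-Glo luminescence from HepG2 ARE-bla cells given compounds for 16 hrs.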

Test [18] is described as follows: qHTS assay for small molecule activators of the heat shock response signaling pathway - cell viability counter screen (AID 743209). Also: nearly all actives have a fitted effect of over 50% in size. A digest of the protocol: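 Same-well multiplex: after 2.5 h room-temperature incubation with LiveBLAzer B/G substrate and fluorescence reading, CellTiter-Glo reagent was added to HSE-bla HeLa cells that had received compound for 5 h at 37 C; luminescence read after 30 min.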

Test [19] can be described thus: qHTS assay for small molecule activators of the heat shock response signaling pathway (AID 743210; active = well fitted activation curve with a large enough effect in the signal ratio in the repeat runs, with a control signal flat, not every such curve was filed as active; the % refers to the signal ratio;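 also: HeLa cells with beta-lactamase reporter driven by heat shock elements; series mostly up to about 63 µM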). A digest of the protocol:
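Following overnight attachment, HSE-bla HeLa cells received test compounds for 5 h at 37 C; beta-lactamase activity was then detected via FRET substrate fluorescence.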

Where “and” joins values, the source holds several entries; their conditions need not be identical. Identical values can stand only once. Records with an inconclusive call do not appear. More than one record can exist for a structure, and the calls need not agree. Calls of active or inactive are those of the source. Unless noted, calls follow the shape of the dose curve; as a rule, active = well fitted curve in the direction sought with a large enough effect in the repeat runs; inconclusive = weak or mixed curves; inactive = no such curve, though single readings can be large; an effect the other way counts as inactive or inconclusive.

Chain of Peroxisome proliferator-activated receptor gamma (Homo sapiens) (P37231 whole entry, looked up): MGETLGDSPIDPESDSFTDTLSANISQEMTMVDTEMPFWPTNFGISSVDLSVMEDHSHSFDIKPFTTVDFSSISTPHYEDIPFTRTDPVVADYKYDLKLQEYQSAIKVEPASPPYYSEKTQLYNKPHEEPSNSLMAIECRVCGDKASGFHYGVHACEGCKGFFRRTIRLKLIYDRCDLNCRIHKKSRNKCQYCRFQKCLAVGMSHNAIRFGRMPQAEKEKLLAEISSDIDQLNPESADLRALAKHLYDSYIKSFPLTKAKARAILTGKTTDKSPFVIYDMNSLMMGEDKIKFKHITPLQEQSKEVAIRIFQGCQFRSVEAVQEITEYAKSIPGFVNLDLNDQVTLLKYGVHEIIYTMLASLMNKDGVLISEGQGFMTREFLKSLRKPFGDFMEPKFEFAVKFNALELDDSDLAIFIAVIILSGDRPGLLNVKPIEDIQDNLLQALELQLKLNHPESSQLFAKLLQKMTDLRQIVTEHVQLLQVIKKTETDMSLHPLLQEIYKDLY
Chain of Estrogen receptor (Homo sapiens) (P03372 whole entry, looked up): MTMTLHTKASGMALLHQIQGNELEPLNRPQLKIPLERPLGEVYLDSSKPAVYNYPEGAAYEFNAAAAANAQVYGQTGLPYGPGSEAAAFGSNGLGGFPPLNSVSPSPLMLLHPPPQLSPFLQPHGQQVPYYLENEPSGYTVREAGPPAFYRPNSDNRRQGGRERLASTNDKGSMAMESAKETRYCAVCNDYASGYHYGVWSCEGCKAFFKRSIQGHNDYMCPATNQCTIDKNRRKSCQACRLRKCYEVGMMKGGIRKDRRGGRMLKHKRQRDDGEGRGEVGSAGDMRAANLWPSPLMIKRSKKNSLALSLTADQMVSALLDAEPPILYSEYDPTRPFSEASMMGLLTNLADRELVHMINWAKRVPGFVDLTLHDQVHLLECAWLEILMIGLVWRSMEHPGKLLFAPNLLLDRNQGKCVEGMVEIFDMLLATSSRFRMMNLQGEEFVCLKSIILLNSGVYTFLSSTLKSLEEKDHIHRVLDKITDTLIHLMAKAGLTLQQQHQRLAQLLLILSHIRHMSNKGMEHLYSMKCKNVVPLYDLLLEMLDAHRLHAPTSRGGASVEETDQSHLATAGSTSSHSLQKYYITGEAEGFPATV
Chain of Aryl hydrocarbon receptor (Homo sapiens) (P35869 whole entry, looked up): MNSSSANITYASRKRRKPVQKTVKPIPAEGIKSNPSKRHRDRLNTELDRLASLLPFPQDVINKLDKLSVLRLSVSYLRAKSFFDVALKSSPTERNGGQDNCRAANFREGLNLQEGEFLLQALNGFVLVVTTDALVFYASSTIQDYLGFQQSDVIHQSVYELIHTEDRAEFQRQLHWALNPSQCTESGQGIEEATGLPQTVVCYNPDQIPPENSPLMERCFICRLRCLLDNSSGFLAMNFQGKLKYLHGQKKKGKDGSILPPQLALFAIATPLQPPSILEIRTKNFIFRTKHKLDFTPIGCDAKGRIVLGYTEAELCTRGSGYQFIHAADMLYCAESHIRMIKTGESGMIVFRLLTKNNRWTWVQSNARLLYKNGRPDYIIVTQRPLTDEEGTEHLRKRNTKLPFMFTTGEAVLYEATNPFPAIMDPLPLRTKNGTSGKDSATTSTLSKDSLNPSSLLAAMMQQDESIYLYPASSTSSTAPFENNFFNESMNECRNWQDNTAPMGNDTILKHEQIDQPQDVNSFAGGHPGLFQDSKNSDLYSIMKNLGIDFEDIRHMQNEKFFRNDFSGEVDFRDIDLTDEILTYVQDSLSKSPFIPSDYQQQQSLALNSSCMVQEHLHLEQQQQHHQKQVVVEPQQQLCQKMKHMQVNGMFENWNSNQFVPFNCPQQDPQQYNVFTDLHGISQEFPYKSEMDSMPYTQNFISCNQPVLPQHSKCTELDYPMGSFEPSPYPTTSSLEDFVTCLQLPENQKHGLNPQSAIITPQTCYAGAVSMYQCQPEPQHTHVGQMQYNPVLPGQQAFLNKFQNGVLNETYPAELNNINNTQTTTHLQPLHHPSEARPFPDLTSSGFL
Chain of Aromatase (Homo sapiens) (P11511 whole entry, looked up): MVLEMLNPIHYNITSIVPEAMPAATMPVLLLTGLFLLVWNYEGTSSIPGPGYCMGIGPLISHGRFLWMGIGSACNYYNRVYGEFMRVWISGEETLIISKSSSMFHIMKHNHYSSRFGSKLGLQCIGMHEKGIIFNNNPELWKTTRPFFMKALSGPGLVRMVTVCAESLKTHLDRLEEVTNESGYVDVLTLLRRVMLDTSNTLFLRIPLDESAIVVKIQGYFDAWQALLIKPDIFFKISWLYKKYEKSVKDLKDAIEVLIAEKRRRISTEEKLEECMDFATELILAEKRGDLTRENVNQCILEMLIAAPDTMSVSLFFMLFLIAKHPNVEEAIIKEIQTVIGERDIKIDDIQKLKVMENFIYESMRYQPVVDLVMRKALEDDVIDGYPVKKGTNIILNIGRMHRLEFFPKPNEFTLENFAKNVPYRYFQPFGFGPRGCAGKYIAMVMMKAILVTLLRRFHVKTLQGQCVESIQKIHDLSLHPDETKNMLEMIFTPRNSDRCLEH

Regarding `COC(=O)c1ccc(C=O)cc1`, the Potency result in test [1], in [2], in test [4], in test [6], in [7] and in test [8] was “inactive” throughout. The Potency result (in test [9]; with Aromatase (Homo sapiens); in [10]; in test [11]; in test [12]; in [13]) was “inactive” throughout. Besides, the Potency result in test [14], in test [15], in [16] and in test [17] was “inactive” each time. Also, the outcome in test [3], in test [5], in [18] and in test [19] was inactive.
Regarding `OCCCc1ccccc1`, the Potency result in [1], in test [2], in [4], in test [6], in test [7] and in test [8] was “inactive” throughout. Besides, the Potency result (in test [9]; in the test with Aromatase (Homo sapiens); in [10]; in [12]; in test [13]; in [14]) was “inactive” each time. Moreover, the Potency entry in [15], in test [16] and in [17] was “inactive” throughout. Besides, the call in [3], in test [5], in [18] and in test [19] was inactive.
As to `COc1cc(O)c(C(=O)c2ccccc2)cc1S(=O)(=O)O`, the Potency result in test [1], in [2], in test [4], in [6], in test [7] and in [8] was “inactive” each time. For the same compound, the Potency result (in test [9]; in the test with Aromatase (Homo sapiens); in test [10]; in test [12]; in test [13]; in test [14]) was “inactive” throughout. In addition, the Potency entry in [15], in test [16] and in [17] was “inactive” in each case. The call in [3], in [5], in test [18] and in [19] was inactive.
Turning to `Cc1cccc2ccccc12`, the Potency result in test [1], in [2], in test [4], in test [6], in test [7] and in [8] was “inactive” in each case. In addition, the Potency result (in [9]; with Aromatase (Homo sapiens); in [10]; in test [11]; in test [12]; in [13]) was “inactive” in each case. Also, the Potency result in [14], in [15], in test [16] and in test [17] was “inactive” throughout. Besides, the outcome in [3], in test [5], in [18] and in [19] was inactive.
For the compound `C[C@]12C[C@H](O)[C@H]3[C@@H](CCC4=CC(=O)CC[C@@]43C)[C@@H]1CC[C@@H]2C(=O)CO`, the Potency result in test [1], in test [2], in [4], in [6], in test [7] and in [8] was “inactive” each time. The Potency entry (in test [9]; in the test with Aromatase (Homo sapiens); in [10]; in test [11]; in [12]; in test [13]) was “inactive” each time. Also, the Potency result in [15], in test [16] and in test [17] was “inactive” throughout. Further, the outcome in test [3], in test [5], in test [18] and in test [19] was inactive.
As for `COCCOCCOC`, the Potency entry in [1], in [2], in test [4], in [6], in test [7] and in test [8] was “inactive” throughout. For the same compound, the Potency entry (in test [9]; with Aromatase (Homo sapiens); in test [10]; in test [11]; in test [12]; in test [13]) was “inactive” in each case. For the same compound, the Potency result in test [14], in [15], in test [16] and in test [17] was “inactive” each time. Besides, the result in test [3], in test [5], in test [18] and in test [19] was inactive.
For `C=CCOC(=O)CC(C)C`, the Potency result in test [1], in [2], in test [4], in [6], in test [7] and in test [8] was “inactive” throughout. The Potency entry (in test [9]; with Aromatase (Homo sapiens); in test [10]; in test [12]; in [13]; in test [14]) was “inactive” throughout. The Potency result in [15], in [16] and in test [17] was “inactive” throughout. Also, the call in test [3], in [5], in [18] and in test [19] was inactive.
On to `CCCCCCCCOc1ccc(C(=O)c2ccccc2)c(O)c1`, for which the Potency entry in [1], in test [2], in [4], in test [6], in test [7] and in test [9] was “inactive” each time. Further, the Potency result (in the test with Aromatase (Homo sapiens); in test [10]; in [11]; in test [12]; in test [13]; in test [14]) was “inactive” in each case. Also, the Potency result in [15] and in test [17] was “inactive” throughout. Also, the call in test [3], in [5], in [18] and in [19] was inactive. For the same compound, the Potency is 12.3 µM (active) and 12.2 µM (active) in [8]; “inactive and 48.6 µM (active)” in test [16].
Consider `Cc1cccc(C)c1O`, for which the Potency result in test [1], in test [2], in test [4], in test [6], in test [7] and in test [8] was “inactive” throughout. The Potency entry (in test [9]; with Aromatase (Homo sapiens); in [10]; in test [12]; in test [13]; in [14]) was “inactive” throughout. The Potency entry in test [15], in test [16] and in [17] was “inactive” throughout. The outcome in test [3], in test [5], in test [18] and in test [19] was inactive.
For `CC(C)Cc1ccc(C(C)C(=O)O)cc1` (stereo not drawn), the Potency entry in test [1], in test [2], in test [4], in test [6], in [8] and in test [9] was “inactive” throughout. Besides, the Potency entry (with Aromatase (Homo sapiens); in test [10]; in [11]; in [12]; in test [13]; in test [14]) was “inactive” each time. Besides, the Potency result in test [15], in [16] and in test [17] was “inactive” throughout. The result in test [3], in test [5], in [18] and in test [19] was inactive. Moreover, the Potency result in test [7] is “inactive and 68.6 µM (active)”.
Consider `CCCCCCCCCCCCCCCCCC(=O)OCC(O)CO` (stereo not drawn), for which the Potency result in [1], in test [2], in test [4], in test [6], in [7] and in test [8] was “inactive” throughout. The Potency entry (in test [9]; with Aromatase (Homo sapiens); in [10]; in test [11]; in test [12]; in [13]) was “inactive” in each case. Further, the Potency result in test [14], in [15], in [16] and in test [17] was “inactive” each time. In addition, the result in test [3], in test [5], in test [18] and in [19] was inactive.
As to `CC(C)(C)NCC(O)c1ccc(O)c(CO)c1` (stereo not drawn), the Potency entry in test [1], in test [2], in test [4], in [6], in [7] and in test [8] was “inactive” throughout. The Potency result (in [9]; with Aromatase (Homo sapiens); in test [10]; in test [11]; in test [12]; in test [13]) was “inactive” each time. Besides, the Potency result in [14], in test [15], in [16] and in test [17] was “inactive” each time. Further, the result in test [3], in test [5], in test [18] and in test [19] was inactive.
Turning to `Cc1c(N(C)C)c(=O)n(-c2ccccc2)n1C`, the Potency result in test [1], in [2], in test [4], in [6], in test [7] and in [8] was “inactive” each time. For the same compound, the Potency entry (in test [9]; with Aromatase (Homo sapiens); in test [10]; in [11]; in test [12]; in [15]) was “inactive” each time. Further, the Potency entry in [16] and in [17] was “inactive” each time. Moreover, the result in test [3], in [5], in [18] and in [19] was inactive.
